PME-1 inh: blocks human protein phosphatase methylesterase 1; AID 2130; recombinant PME-1, FP-Rh probe fluorescence polarization; 320,000 compounds, 0.53% hits; inhibition, % at 5.9 µM; Q9Y570;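 active means inhibition above the campaign mean of all compounds plus 3 SD, cut at about 26% in these data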;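 further: competitive labeling of PME-1 active site by serine hydrolase directed probe; inhibitors block probe labeling so polarization falls and inhibition rises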
LYPLA1 inh: blocks human lysophospholipase 1, a PME1 counter-screen; AID 2174; O75608; inhibition, % at 5.9 µM; recombinant LYPLA1, FP-Rh probe fluorescence polarization; 320,000 compounds, 0.16% hits;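 active means inhibition above the mean of all tested compounds plus 3 SD, set per campaign, cut at about 14% in these data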;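 further: inhibitors block serine hydrolase probe labeling of LYPLA1 so polarization falls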
Fam108B inh: Fam108B inhibition, counter-screen for RBBP9 inhibitors; recombinant Fam108B, FP-Rh probe fluorescence polarization; 300,000 compounds, 0.33% hits; inhibition, % at 9.51 µM;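 active means inhibition above the screen mean inhibition plus 3 SD, computed separately per campaign, cut at about 18% in these data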;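 further: inhibitors lower polarization as less probe binds the enzyme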
PAD4 FP inh: PAD4 (human) enzyme inhibition; Q9UM07; inhibition, % at 6.36 µM; 330,000 compounds, 0.41% hits; recombinant PAD4, RCA probe fluorescence polarization;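 active means percent inhibition above a cutoff equal to the mean of all tested compounds plus 3 SD, cut at about 15% in these data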
LYPLA2 inh: counter-screen for PME1 inhibitors: inhibitors of human LYPLA2 | O95372 | recombinant LYPLA2, FP-Rh probe fluorescence polarization | inhibition, % at 5.9 µM | 320,000 compounds, 0.38% hits | AID 2177;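 active means inhibition above the screen-wide mean plus 3 SD, limit set per campaign, cut at about 26% in these data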
Target sequence (O95372 whole entry, looked up): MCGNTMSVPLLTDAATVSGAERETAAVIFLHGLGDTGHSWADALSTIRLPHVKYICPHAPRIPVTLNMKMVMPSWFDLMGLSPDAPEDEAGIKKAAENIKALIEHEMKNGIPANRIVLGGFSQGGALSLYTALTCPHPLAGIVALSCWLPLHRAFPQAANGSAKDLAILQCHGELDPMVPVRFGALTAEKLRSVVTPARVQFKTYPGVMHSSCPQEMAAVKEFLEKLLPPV
GSTO1 inh: counter-screen for RBBP9 inhibitors: inhibitors of human GSTO1; P78417; recombinant GSTO1, activity-based probe fluorescence polarization; inhibition, % at 5.96 µM; 300,000 compounds, 1.1% hits; AID 1974;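 active means inhibition above the campaign mean inhibition plus 3 SD, cut at about 35% in these data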
Target sequence (P78417 whole entry, looked up): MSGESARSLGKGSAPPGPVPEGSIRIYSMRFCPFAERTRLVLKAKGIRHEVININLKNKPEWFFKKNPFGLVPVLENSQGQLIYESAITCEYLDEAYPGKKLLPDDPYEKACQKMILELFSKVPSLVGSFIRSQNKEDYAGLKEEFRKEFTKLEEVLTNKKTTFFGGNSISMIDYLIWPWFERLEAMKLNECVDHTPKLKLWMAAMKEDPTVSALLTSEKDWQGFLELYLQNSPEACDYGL
Fam108b confirm: confirmation of mouse Fam108b serine hydrolase inhibitors; shares compounds with Fam108B inh; recombinant Fam108b, FP-Rh probe fluorescence polarization; inhibition, % at 9.51 µM; 930 compounds, 44% hits;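 active means inhibition above a limit from the primary screen, the mean over all compounds plus 3 SD, cut at about 19% in these data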;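 further: inhibitors free the probe so polarization falls as inhibition rises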
Numbers stand for hits; ! = not confirmed by another sample. An excerpt weighted towards active compounds, which were near 1.7% of everything screened.

`CCOC(=O)C1CCN(C(=O)c2ccc(C)o2)CC1` gave PAD4 FP inh inactive.
For COC(=O)N/N=C/c1cc(N=Nc2ccccc2Cl)ccc1O the results were PME-1 inh inactive, LYPLA1 inh inactive, Fam108B inh 22.3, PAD4 FP inh inactive, LYPLA2 inh inactive, GSTO1 inh inactive and Fam108b confirm inactive.
For O=C(Cc1cc(=O)[nH][nH]1)N/N=C/c1cccc(Cl)c1Cl the results were PME-1 inh inactive, LYPLA1 inh inactive, Fam108B inh inactive, PAD4 FP inh inactive, LYPLA2 inh inactive and GSTO1 inh 35!.
For Cc1ccc(-c2c(C)sc3nc[nH]c(=O)c23)cc1C the results were PME-1 inh inactive, LYPLA1 inh inactive, Fam108B inh inactive, PAD4 FP inh inactive, LYPLA2 inh inactive and GSTO1 inh inactive.
Screening COc1cc(/C(C)=N/NC(=O)Cc2c(C)[nH][nH]c2=O)ccc1O returned PME-1 inh inactive, LYPLA1 inh inactive, Fam108B inh inactive, PAD4 FP inh inactive, LYPLA2 inh inactive and GSTO1 inh inactive.
`CCOCC(=O)Nc1cc(C(=O)OC)ccc1C(=O)OC` gave PME-1 inh inactive, LYPLA1 inh inactive, Fam108B inh inactive, PAD4 FP inh inactive, LYPLA2 inh inactive and GSTO1 inh 36.7.
`O=[N+]([O-])c1ccc(O)c(/C=N\N=C2c3ccccc3-c3ccccc32)c1` gave PME-1 inh inactive, LYPLA1 inh inactive, Fam108B inh 21, PAD4 FP inh inactive, LYPLA2 inh inactive, GSTO1 inh inactive and Fam108b confirm inactive.
O=C(CCc1ccc(Oc2cc([N+](=O)[O-])cc([N+](=O)[O-])c2)cc1)Nc1cccc(Cl)c1 was read as PME-1 inh inactive, LYPLA1 inh inactive, Fam108B inh 27.5, PAD4 FP inh inactive, LYPLA2 inh inactive, GSTO1 inh inactive and Fam108b confirm inactive.
`Nn1c(C2COc3ccccc3O2)n[nH]c1=S` (centres undefined) gave PME-1 inh inactive, LYPLA1 inh inactive, Fam108B inh inactive, PAD4 FP inh inactive, LYPLA2 inh inactive and GSTO1 inh 35.
CCOC(=O)c1ccc(NC(=O)Cn2ncc(Cl)c(Cl)c2=O)cc1 was read as PME-1 inh inactive, LYPLA1 inh inactive, Fam108B inh inactive, PAD4 FP inh inactive, LYPLA2 inh inactive and GSTO1 inh inactive.
COc1ccc(NC(=O)CSc2ccc3c4c(cccc24)C(=O)c2ccccc2-3)cc1 was read as PME-1 inh inactive, LYPLA1 inh inactive, Fam108B inh inactive, PAD4 FP inh inactive, LYPLA2 inh inactive and GSTO1 inh inactive.
`O=C(CNc1cccc2ccccc12)N/N=C/C(Br)=C/c1ccccc1` gave PME-1 inh 26.6, LYPLA1 inh inactive, Fam108B inh inactive, PAD4 FP inh inactive, LYPLA2 inh inactive and GSTO1 inh inactive.
Screening CC(C)NC(=S)N/N=C/c1ccc(C(C)(C)C)cc1 returned PME-1 inh inactive, LYPLA1 inh inactive, Fam108B inh inactive, PAD4 FP inh inactive, LYPLA2 inh inactive and GSTO1 inh inactive.
O=c1oc(-c2ccccc2NS(=O)(=O)c2ccccc2)nc2ccccc12 was read as PME-1 inh inactive, LYPLA1 inh inactive, Fam108B inh 21, PAD4 FP inh inactive, LYPLA2 inh inactive, GSTO1 inh inactive and Fam108b confirm inactive.
Screening O=C(O)c1cccc(-n2cccc2/C=C/[N+](=O)[O-])c1 returned PME-1 inh inactive, LYPLA1 inh inactive, Fam108B inh 24.7, PAD4 FP inh inactive, LYPLA2 inh inactive, GSTO1 inh inactive and Fam108b confirm inactive.
For CSCCC(NC(=O)c1ccccc1)C(=O)N1CC(C)OC(C)C1 (centres undefined) the results were PME-1 inh inactive, LYPLA1 inh inactive, PAD4 FP inh inactive and LYPLA2 inh inactive.
`Nc1cc2c(cc1C(=O)c1ccc(Cl)cc1)OCCO2` gave PME-1 inh inactive, LYPLA1 inh inactive, Fam108B inh inactive, PAD4 FP inh inactive, LYPLA2 inh inactive and GSTO1 inh inactive.
Cc1cc([N+](=O)[O-])cc2c1NC(=O)C2(O)N1CCCCCC1 (centres undefined) was read as PME-1 inh inactive, LYPLA1 inh inactive, Fam108B inh inactive, PAD4 FP inh inactive, LYPLA2 inh inactive and GSTO1 inh inactive.
For CC1=NOC(=O)/C1=C/c1ccc(-c2ccc(Cl)cc2)o1 the results were PME-1 inh inactive, LYPLA1 inh inactive, Fam108B inh 18.8, PAD4 FP inh inactive, LYPLA2 inh inactive, GSTO1 inh inactive and Fam108b confirm inactive.
Cc1cc(C(=O)OCC(=O)c2ccc(Cl)c([N+](=O)[O-])c2)c2cccc(C)c2n1 was read as PME-1 inh inactive, LYPLA1 inh inactive, Fam108B inh inactive, PAD4 FP inh inactive, LYPLA2 inh inactive and GSTO1 inh 37.
For CC(C)(C)c1ccc(CN2N=Nc3ccccc3S2(=O)=O)cc1 the results were PME-1 inh inactive, LYPLA1 inh inactive, Fam108B inh inactive, PAD4 FP inh inactive, LYPLA2 inh inactive and GSTO1 inh inactive.
`Cc1ccc2nc(Cl)c3nnnn3c2c1` gave PME-1 inh inactive, LYPLA1 inh inactive, Fam108B inh inactive, PAD4 FP inh 21.7, LYPLA2 inh inactive and GSTO1 inh inactive.
For Cc1ccc(O)c(CO)n1 the results were PME-1 inh inactive, LYPLA1 inh inactive, Fam108B inh inactive, PAD4 FP inh inactive, LYPLA2 inh inactive and GSTO1 inh inactive.
For COC(=O)C(Cc1ccc(OC(=O)c2ccc(C)cc2)cc1)N1Cc2ccccc2C1=O (centres undefined) the results were PME-1 inh inactive, LYPLA1 inh inactive, Fam108B inh inactive, PAD4 FP inh inactive, LYPLA2 inh inactive and GSTO1 inh inactive.
Cc1ccccc1NC(=O)c1c(C)[nH]c(=S)c(C#N)c1-c1ccco1 was read as PME-1 inh inactive, LYPLA1 inh inactive, Fam108B inh inactive, PAD4 FP inh inactive, LYPLA2 inh inactive and GSTO1 inh inactive.
Cc1ccc(C)c(OCC(O)CN2CCN(CCN3C(=O)c4cccc5cccc(c45)C3=O)CC2)c1 (centres undefined) was read as PME-1 inh inactive, LYPLA1 inh inactive, Fam108B inh inactive, PAD4 FP inh inactive, LYPLA2 inh 53.5 and GSTO1 inh inactive.
Screening Cc1cccc(NC(=S)N/N=C/c2c[nH]c3ccccc23)c1 returned PME-1 inh 39, LYPLA1 inh inactive, Fam108B inh 22, PAD4 FP inh inactive, LYPLA2 inh inactive, GSTO1 inh inactive and Fam108b confirm inactive.
